Data as given in PubChem BioAssay (EPA / NIEHS).
Activity calls are given as the source filed them. Rule for the calls: active = hit-call score of the fitted dose curve at least 0.9, where 1 is the maximum; inactive = score below 0.9.

Read-out: Pro-epidermal growth factor (Homo sapiens) (UniProt P01133)
Experiment: LTEA_HepaRG_EGF: Life Technologies and Expression Analysis (LTEA) Assay for Epidermal growth factor (EGF) using HepaRG (AID 2283489)
Details: mRNA level, 48 h; actives raise or lower the signal
Experimental: LTEA_HepaRG is a cell based, multiplexed-readout assay that uses HepaRG, a human liver cell line, with measurements taken at 48 hours after chemical dosing on a 96-well plate.LTEA_HepaRG_EGF is one of 102 assay component(s) measured in the LTEA HepaRG cell culture assay. It is a marker of Cell proliferation, survival, death.Data from the assay component LTEA_HepaRG_EGF was analyzed into 1 endpoint. This assay endpoint, LTEA_HepaRG_EGF, was analyzed with bidirectional fitting relative to DMSO as the negative control and baseline of activity. Using a type of inducible reporter, measures of mRNA induction for gain or loss-of-signal activity can be used to understand regulation of transcription factor activity. To generalize the intended target to other relatable targets, this assay endpoint is annotated to the growth factor intended target family, where the subfamily is EGF-like domain.
A total of 1060 chemcials from the ToxCast library were tested in eight-point concentration-response experiments. Cell culture and cytotoxicity assays were conducted at Thermo Fisher Scientific's Custom Services facility (Madison, WI). A single lot of human HepaRG cells (Thermo Fisher Scientific, Frederick, MD) was used for the cell culture experiments. 96-well format collagen type I coated plates of human HepaRG cells were prepared using established methods. Briefly, cryopreserved HepaRG cells were thawed, plated at a density of approximately 100,000 cells/well in HepaRG Thaw, Plate, and General Purpose media (HPRG770, Thermo Fisher Scientific), and incubated for 48 hours. 0.5% DMSO was selected as vehicle control to balance the requisite need of DMSO in HepaRG cultures to maintain differentiation (for example, baseline metabolism, proportions of hepatocytes vs. cholangiocytes), while enabling further hepatic receptor pathway activation (for example, PXR and CAR) in response to chemical exposure. 48 hours after plating, the culture medium was replaced with HepaRG Serum-Free Incudtion Media. Cells were exposed to each test chemical in duplicate and maintained in CO2 incubators for another 48 hours. Chemical plates were thawed to room temperature and 200x concentrations of treatment groups were prepared. 8-point conentration-reponse curves were made with the highest exposure at 100 uM, followed by half-log dilutions, all in 0.5% DMSO. Each test plate contained variouse controls, induction positive controls (1mM phenobarbital), cytotoxicity positive controls ([…] aflatoxin B1), vehicle controls (0.5% DMSO), and total lysis controls (0.5% DMSO). Cell morphology images were taken using an Essen IncuCyte FLR automated microscope, with six 96-well plates imaged in about 24 minutes. Images were captured and exported and JPEG files. Spent culture media was transfered to black-well plates for the LDH assay, and remaining media was sorted at -80 C for later use. Cells were treated with RLT buffer and frozen until shipped for gene expression analysis. Total RNA was isolated from the cell suspension in 75 uL of Buffer RLT (Qiagen, Germantown, MD 20874) by Quintiles/Expression Analysis (Durham, NC) using a custom isolation procedure. Total RNA from each plate well was transferred to a preamplification plate. Fluidigm's 96.96 Dynamic ArrayTM (Fluidigm, Amsterdam, the Netherlands) technology was used for gene expression analyses by quantitative reverse transcription polymerase chain reaction (qRT-PCR, performed by Quintiles/Expression Analysis, Durham, NC)89. Standard TaqManTM Assays (Applied Biosystems/ThermoFisher Scientific, Foster City, CA) were used to assess the expression of 93 genes selected based on their selectivity and sensitivity to important hepatic receptors known to be modulated by environmental chemicals; importance in human hepatocyte functionality; and hepatotoxicity. […]

Compound | outcome | AC50
CCCCC(CC)COC(=O)CCCCC(=O)OCc1ccccc1 (stereo not given) | inactive | 
C#C[C@]1(O)CC[C@H]2[C@@H]3CCC4=CC(=O)CC[C@@H]4[C@H]3CC[C@@]21C |  | 22.9 µM (active)
CC[C@H](c1ccc(O)cc1)[C@@H](CC)c1ccc(O)cc1 | inactive | 
COCC(C)O (stereo not given) | inactive | 
CN1CCN(c2ccccc2/C=C2\SCCN(c3ccc(Cl)c(Cl)c3)C2=O)CC1 | inactive | 
Oc1cc2ccccc2c2ccccc12 | inactive | 
Cc1cc(CCN2CCN(c3nsc4ccccc34)CC2)cc2c1NC(=O)CC2(C)C | inactive | 
Cc1oc(-c2ccccc2)nc1CCOc1ccc(C[C@H](Nc2ccccc2C(=O)c2ccccc2)C(=O)O)cc1 |  | 24.9 µM (active)
CCCCCCCCC(=O)O | inactive | 
Cc1cc(C)c(O)c(C)c1 | inactive | 
NC(=O)N(O)[C@@H]1C=C[C@H](Oc2cccc(Oc3ccc(F)cc3)c2)C1 | inactive | 
CCCCCCCCCCCCCCCS(=O)(=O)Oc1ccccc1 | inactive | 
c1ccc2c(c1)ccc1ccccc12 | inactive | 
C=C(C)C(=O)OCCC(F)(F)C(F)(F)C(F)(F)C(F)(F)C(F)(F)C(F)(F)F | inactive | 
CCCOc1sc(C(=O)N2CCC(c3cc(CN)ccc3F)CC2)c(C)c1Br | inactive | 
c1ccc2c(c1)Cc1ccccc1-2 | inactive | 
OCCC(F)(F)C(F)(F)C(F)(F)C(F)(F)C(F)(F)C(F)(F)F | inactive | 
O=C(OCCOCCOC(=O)c1ccccc1)c1ccccc1 | inactive | 
CCCCOCCO | inactive | 
CCCCCCCCCCCCc1ccccc1S(=O)(=O)O |  | 50 µM (active)

Compound | outcome | AC50
O=[N+]([O-])c1ccc(O)cc1 | inactive | 
CCCCC(CC)COC(=O)CCCCC(=O)OCC(CC)CCCC (stereo not given) | inactive | 
c1ccc2cc3c(ccc4ccccc43)cc2c1 | inactive | 
O=C(O)c1ccccc1C(c1ccc(O)cc1)c1ccc(O)cc1 | inactive | 
O=C(O)Cc1cc(I)c(Oc2cc(I)c(O)c(I)c2)c(I)c1 |  | 57.3 µM (active)
CCCCCCCCCCCCN1CCCC1=O | inactive | 
Oc1cccc(O)c1 | inactive | 
CN(C)C=O | inactive | 
CC(C)CCCCCCOC(=O)CCCCC(=O)OCCCCCCC(C)C | inactive | 
N#C[C@@H]1CC(F)(F)CN1C(=O)CNC1CC2CCC(C1)N2c1ncccn1 (stereo not given in full) | inactive | 
C[C@@H]1C[C@H]2[C@@H]3CCC4=CC(=O)C=C[C@]4(C)[C@@]3(F)[C@@H](O)C[C@]2(C)[C@@]1(O)C(=O)COP(=O)(O)O | inactive | 
CCc1nn(C2CCCCC2)c2cc(C3(C#N)CCC(C(=O)O)CC3)ccc12 (stereo not given) |  | 50 µM (active)
CC(C)(C)c1ccc(O)c(C(C)(C)C)c1 | inactive | 
CCN(CC)CCNc1ccc(CNC=O)c2sc3ccc(OC)cc3c(=O)c12 | inactive | 
CCCCCCCC(=O)O | inactive | 
OCCC(F)(F)C(F)(F)C(F)(F)C(F)(F)C(F)(F)C(F)(F)C(F)(F)C(F)(F)F | inactive | 
CC(C)(C)CC(C)(C)c1ccc(O)c(-n2nc3ccccc3n2)c1 |  | 50 µM (active)
OC1CCCCC1 | inactive | 
CCCCCCCCOC(=O)CCCCCCCCC(=O)OCCCCCCCC | inactive | 
CC(C)(C)c1cc(C(C)(C)C)c(O)c(C(C)(C)C)c1 | inactive | 
